Experimental data: PubChem BioAssay (NCI)
Compounds without any hit were thinned out: in the full panel of roughly 83,000, 20% have a hit.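 A percent growth of 40 corresponds to 60% growth inhibition; 0 means no net growth; -100 means all cells died. Active threshold: below 10.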 Values without a mark were called inactive. Active and inactive are the calls of the source.

How the values were obtained:
Assay in all cases: NCI-60 one-dose screen, 48 h (100 = growth as untreated, 0 = no growth, -100 = all killed)
Details in all cases: 10 µM unless noted
SR leukemia = system: SR leukemia
RPMI-8226 leukemia = system: RPMI-8226 leukemia
OVCAR-8 ovarian = system: OVCAR-8 ovarian
OVCAR-5 ovarian = system: OVCAR-5 ovarian
OVCAR-4 ovarian = system: OVCAR-4 ovarian
SK-OV-3 ovarian = system: SK-OV-3 ovarian
IGROV1 ovarian = system: IGROV1 ovarian
OVCAR-3 ovarian = system: OVCAR-3 ovarian
HS 578T breast = system: HS 578T breast
NCI/ADR-RES ovarian = system: NCI/ADR-RES ovarian
T-47D breast = system: T-47D breast
BT-549 breast = system: BT-549 breast
MDA-MB-435 melanoma = system: MDA-MB-435 melanoma
SW-620 colon = system: SW-620 colon
MCF7 breast = system: MCF7 breast
HCT-116 colon = system: HCT-116 colon
HCC-2998 colon = system: HCC-2998 colon
KM12 colon = system: KM12 colon

Row | Structure (SMILES) | growth (SR leukemia) | growth (RPMI-8226 leukemia) | growth (OVCAR-8 ovarian) | growth (OVCAR-5 ovarian) | growth (OVCAR-4 ovarian) | growth (SK-OV-3 ovarian) | growth (IGROV1 ovarian) | growth (OVCAR-3 ovarian) | growth (HS 578T breast) | growth (NCI/ADR-RES ovarian) | growth (T-47D breast) | growth (BT-549 breast) | growth (MDA-MB-435 melanoma) | growth (SW-620 colon) | growth (MCF7 breast) | growth (HCT-116 colon) | growth (HCC-2998 colon) | growth (KM12 colon)
1 | COc1cc(C2CC(c3ccc(C)cc3)=NN2C=O)ccc1Oc1nc2c(c(=O)n(C)c(=O)n2C)n1C (stereo not drawn) | 85.7% | 72.1% | 92.4% | 102% | 77.8% | 124% | 82.6% | 105% | 80.2% | 63% | 80% | 97.9% | 62.7% | 102% | 77.1% | 81.8% | 86.6% | 77.9%
2 | CC(C)[C@@]12C[C@@H](OC(=O)[C@H]3CO3)[C@@](C)(O1)[C@@H]1CC[C@@H](C)[C@H]1[C@@H]2OC(=O)/C=C/c1ccccc1 | 69.4% | 72.7% | 11.1% | 100% | 92% | 76.5% | 85.7% | 87% | -23.9% (active) | 31.1% | 49.4% | 21.4% | 98.2% | 94.8% | 62.4% | 65.8% | 105% | 103%
3 | CCSc1cnnc2ccccc12 | 94.2% | 111% | 104% | 103% | 103% | 109% | 128% | 121% | 117% | 104% | 107% | 116% | 105% | 113% | 108% | 106% | 101% | 113%
4 | CC(C)(C)c1nn(-c2ccccc2)c2c1C(=O)CSC(c1ccc3c(c1)OCO3)N2 (stereo not drawn) | 78.8% | 102% | 109% | 95.7% | 103% | 95.4% | 88.5% | 93.2% | 101% | 88.2% | 84.4% | 112% | 99.6% | 108% | 90.3% | 85.6% | 105% | 101%
5 | O=C1/C(=C/c2ccccc2)SC(=Nc2ccccc2)N1Nc1ccccc1 | -20.1% (active) | -37.4% (active) | 24.5% | 22.3% | 8.26% (active) | 10.5% | 22.7% | -5.68% (active) | 35.1% | 8.98% (active) | 5.78% (active) | -19.3% (active) | -25.4% (active) | 13.1% | 1.62% (active) | -23.4% (active) | 20.3% | 3.45% (active)
6 | NS(=O)(=O)c1ccc(CCn2c(SCC(=O)N/N=C/c3cc4ccccc4[nH]3)nc3ccccc3c2=O)cc1 | 26.4% | 24.4% | 40.5% | 113% | 68.7% | 95.4% | 65.4% | 68.6% | 64.6% | 99.8% | 45.2% | 74.3% | 45.9% | 71.9% | 37.7% | 29.6% | 88% | 50%
7 | COC(=O)OC1C(O[C@H]2C[C@H]3[C@@H]4CC=C5C[C@@H](O)CC[C@]5(C)[C@H]4CC[C@]3(C)[C@H]2[C@H](C)C(=O)CCC(C)C)OCC(O)C1OC1OCC(O)C(O)C1OC(=O)c1ccc(OC)cc1 (stereo partly drawn) | 2.6% (active) | -40.7% (active) | 26.8% | 31.2% | 57.1% | -44.5% (active) | 29.5% | 58.1% | -16.5% (active) | 70.5% | -5.41% (active) | 6.19% (active) | -15.3% (active) | -55.9% (active) | -8.41% (active) | 5.29% (active) | 53.7% | 39.2%
8 | Oc1ccccc1-c1nnc(COc2ccc(Cl)cc2Cl)o1 | 36% | 39.4% | 36.8% | 89.1% | 49.3% | 60.7% | 50.7% | 20.2% | 78.2% | 30.6% | 42.6% | 63.3% | 63.9% | 51.2% | 20.6% | 18.2% | 76.8% | 41.5%
9 | C=C[C@H]1CCC/C=C/[C@@H]2C[C@H](O)C[C@H]2[C@H](O)/C=C/C(=O)O1 | 0.87% (active) | -4.42% (active) | 2.59% (active) | 13.4% | 8% (active) | 26.3% | -0.584% (active) | -62.7% (active) | 18.8% | 5.21% (active) | -14% (active) | 0.705% (active) | 15% | -63.8% (active) | -50.1% (active) | -76.9% (active) | -62.4% (active) | -59.2% (active)
10 | CSc1ccc(/C=C2\C=C(CC(=O)NCc3ccc(C(=O)c4ccccc4)cc3)c3cc(F)ccc32)cc1 | 10.3% | 15.2% | 1.81% (active) | 25.2% | 10.9% | -34.4% (active) | 10.3% | -60.1% (active) | 2.68% (active) | -34.6% (active) | 31.6% | 25.7% | -47.8% (active) | 9.98% (active) | -2.9% (active) | -28% (active) | -0.5% (active) | -61.4% (active)
11 | CC(C)CCSc1nc(Nc2ccccc2)c(C#N)c(-c2ccc(F)cc2)n1 | 37.4% | 50% | 42.2% | 83.8% | -18% (active) | 67.2% | 33.5% | 28.8% | 49.5% | 56.8% | 46.5% | 79% | 82.5% | 46.5% | 65.2% | 24% | 83.1% | 84.8%
12 | CCc1onc(-c2ccc(OC)cc2)c1-c1ccccc1OCCN(CC)CC | 66.5% | 91.3% | 96.3% | 91.5% | 90.8% | 101% | 83.3% | 96.8% | 89.6% | 75.2% | 91.7% | 81.1% | 90.5% | 94.7% | 95.6% | 70.9% | 80.8% | 93.1%
13 | COc1ccc2nc3ccccc3c(NCc3ccc(C)cc3)c2c1 | -12.7% (active) | -46.2% (active) | 28.7% | 34% | 18.5% | 52.7% | 17.2% | 46.9% | 42.7% | 23.8% | 30.6% | 51.6% | 42.2% | 18.5% | 3.43% (active) | 8.58% (active) | -57.9% (active) | 37.3%
14 | COc1cc(C2CC(=O)Nc3c2cnn3C)cc(OC)c1OC (stereo not drawn) | 103% | 112% | 103% | 109% | 113% | 95.1% | 108% | 106% | 111% | 105% | 96.1% | 99.4% | 105% | 108% | 97.1% | 100% | 108% | 105%
15 | CCn1c(=O)c(C(=O)NCCCO)c(O)c2ccccc21 | 105% | 122% | 103% | 116% | 100% | 115% | 108% | 155% | 92.1% | 111% | 106% | 150% | 106% | 106% | 95.2% | 104% | 139% | 120%
16 | CC(C)(C)OC[C@@H]1N=C(c2ccc(Br)cc2)Nc2nc3ccccn3c2C1=O | 35.4% | 67.5% | 79.5% | 105% | 82.3% | 64.3% | 40.7% | 34.2% | 65.2% | 39.7% | 61.9% | 72.5% | -13.8% (active) | 40.3% | 27.8% | 43.7% | 90.9% | 49%
